# In PubChem BioAssay (Tox21):
# Records with an inconclusive call do not appear. Entries that show only a call come without a potency. The source made the active and inactive calls. Unless noted, calls follow the shape of the dose curve; as a rule, active = well fitted curve in the direction sought with a large enough effect in the repeat runs; inconclusive = weak or mixed curves; inactive = no such curve, though single readings can be large; an effect the other way counts as inactive or inconclusive.
# Assays:
# [1] = qHTS assay for small molecule agonists of the p53 signaling pathway (AID 651631; calls by dose curve; also: nearly all actives have a fitted effect of over 15% in size; also: potency is read from the fitted curve at half-maximal effect)
# Method in brief: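 Agonist mode screen using a stably integrated beta-lactamase gene under p53 response elements in HCT-116 cells. Compound exposure lasts 16 h at 37 °C; fluorescence intensity is measured following 2 h FRET substrate loading.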
# [2] = qHTS assay for small molecules that induce genotoxicity in human embryonic kidney cells expressing luciferase-tagged ATAD5 (AID 651632); also: nearly all actives have a fitted effect of over 15% in size
# Method in brief: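 Cells were seeded at 2,000 per well, dosed with compound, and incubated 16 hr at 37C in 5% CO2. Luciferase activity was then quantified after a 30 min room-temperature incubation with Amplite.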
# [3] = qHTS assay for small molecule agonists of the p53 signaling pathway - cell viability (AID 651633; calls by dose curve;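 also: p53RE-bla HCT reporter cells with a stable beta-lactamase p53 reporter; nearly all actives have a fitted effect of over 30% in size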)
# Method in brief: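 p53RE-bla cells were treated with compound for 16 hours at 37 C. Cytotoxicity was then measured as CellTiter-Glo luminescence after 30 min at room temperature.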
# [4] = qHTS assay for small molecules that induce genotoxicity in human embryonic kidney cells expressing luciferase-tagged ATAD5 - cell viability (AID 651634; calls by dose curve; also: nearly all actives have a fitted effect of over 25% in size)
# Method in brief: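 Cells (HEK293T, luciferase-tagged ATAD5) are seeded at 2,000 per well, dosed with compound or DMSO vehicle, and incubated 15.5 hr at 37C and 5% CO2. CellTiter-Fluor is added for 30 min before fluorescence is measured.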
# [5] = qHTS assay for small molecule disruptors of the mitochondrial membrane potential - cell viability (AID 720634; calls by dose curve;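 also: human HepG2 liver cancer cells; nearly all actives have a fitted effect of over 20% in size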)
# Method in brief: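 Cytotoxicity was measured by ATP quantitation in HepG2 wells that had first been treated with compound for 1 hr and stained with m-MPI dye; CellTiter-Glo incubation was 30 min at room temperature.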
# [6] = qHTS assay to test for compound auto fluorescence at 590 nm (red) in HepG2 cells (AID 720674)
# Method in brief: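 HepG2 cells, 2,000 per well in MEM with 10% FBS, attached overnight at 37 C, then got 23 nL compound or DMSO. After 1 hr at 37 C, 5% CO2, red fluorescence was read at 540/590 nm against Rose Bengal sodium as reference.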
# [7] = qHTS assay to test for compound auto fluorescence at 535 nm (green) in HepG2 cells (AID 720675)
# [8] = qHTS assay to test for compound auto fluorescence at 590 nm (red) in HEK293 cells (AID 720679)
# Method in brief: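 HEK293 cells (2,000/well, medium with 10% dialyzed FBS) attached for 4-5 hr at 37C, received 23 nL compound and were incubated overnight at 37C, 5% CO2. Red fluorescence was then read at 540/590nm Ex/Em, referenced to Rose Bengal sodium.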
# [9] = qHTS assay to test for compound auto fluorescence at 535 nm (green) in HEK293 cells (AID 720680)
# [10] = qHTS assay to test for compound auto fluorescence at 460 nm (blue) in HEK293 cell free culture (AID 720681)
# Method in brief: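 Compounds were added to cell-free DMEM with 10% FBS and fluorescence read directly. The blue channel used 405 nm excitation and 460 nm emission, with triamterene as the reference fluorophore.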
# [11] = qHTS assay to test for compound auto fluorescence at 535 nm (green) in HEK293 cell free culture (AID 720682)
# Method in brief: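 No cells present: wells hold DMEM supplemented with 10% FBS, into which compound or vehicle is pinned. Green emission is then recorded (485 nm excitation, 535 nm emission) and scaled to fluorescein.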
# [12] = qHTS assay to test for compound auto fluorescence at 590 nm (red) in HEK293 cell free culture (AID 720683)
# Method in brief: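 Cell-free wells of DMEM with 10% FBS received compound, and intrinsic fluorescence was read at excitation/emission 540/590 nm. Values expressed as equivalence to Rose Bengal sodium.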
# [13] = qHTS assay to test for compound auto fluorescence at 590 nm (red) in HepG2 cell free culture (AID 720684)
# Method in brief: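 Auto fluorescence equivalency versus Rose Bengal sodium, red channel Ex/Em 540/590 nm; compounds in cell-free MEM/10% FBS; DMSO vehicle control.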
# [14] = qHTS assay to test for compound auto fluorescence at 460 nm (blue) in HepG2 cell free culture (AID 720685)
# Method in brief: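 Cell-free plates of MEM plus 10% FBS received 23 nL compound or DMSO vehicle; blue-channel (405/460 nm) intensity scored against triamterene as reference fluorophore.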
# [15] = qHTS assay to test for compound auto fluorescence at 535 nm (green) in HepG2 cell free culture (AID 720686)
# [16] = qHTS assay to test for compound auto fluorescence at 460 nm (blue) in HepG2 cells (AID 720687)
# Method in brief: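 HepG2 cells in MEM with 10% FBS, attached overnight at 37 C, were exposed to compound or DMSO for 1 hr at 37 C, 5% CO2. Blue fluorescence was read at 405/460 nm, with triamterene as reference fluorophore.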
# [17] = target: Glucocorticoid receptor (Homo sapiens) (UniProt P04150); test: qHTS assay to identify small molecule agonists of the glucocorticoid receptor (GR) signaling pathway (AID 720691; active = well fitted activation curve with a large enough effect in the signal ratio in the repeat runs, not every such curve was filed as active; the % refers to the signal ratio); settings: GR-bla HeLa, beta-lactamase reporter ratio, 18 h; activation: at 62.4 µM (top of the series)
# Glucocorticoid receptor (Homo sapiens), sequence (P04150 whole entry, looked up): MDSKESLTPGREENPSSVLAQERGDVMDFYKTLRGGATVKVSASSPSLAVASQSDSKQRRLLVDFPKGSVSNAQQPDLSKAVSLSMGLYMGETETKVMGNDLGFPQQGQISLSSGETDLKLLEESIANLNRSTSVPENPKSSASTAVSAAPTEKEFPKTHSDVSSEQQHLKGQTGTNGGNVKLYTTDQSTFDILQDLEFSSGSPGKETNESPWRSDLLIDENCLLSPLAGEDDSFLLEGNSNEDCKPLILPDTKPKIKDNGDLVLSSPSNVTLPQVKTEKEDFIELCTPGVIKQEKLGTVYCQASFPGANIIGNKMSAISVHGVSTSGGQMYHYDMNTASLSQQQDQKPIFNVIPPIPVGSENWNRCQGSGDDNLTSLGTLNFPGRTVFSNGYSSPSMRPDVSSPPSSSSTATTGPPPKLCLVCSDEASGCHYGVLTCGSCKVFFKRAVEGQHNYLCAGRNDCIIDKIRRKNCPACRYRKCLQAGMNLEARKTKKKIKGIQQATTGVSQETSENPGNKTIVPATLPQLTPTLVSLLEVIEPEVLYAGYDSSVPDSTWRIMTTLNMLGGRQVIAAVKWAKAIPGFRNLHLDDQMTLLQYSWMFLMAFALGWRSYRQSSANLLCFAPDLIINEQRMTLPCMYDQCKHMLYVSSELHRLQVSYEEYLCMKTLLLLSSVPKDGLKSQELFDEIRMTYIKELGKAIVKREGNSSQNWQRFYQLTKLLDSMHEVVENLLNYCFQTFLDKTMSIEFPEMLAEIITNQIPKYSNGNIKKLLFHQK
# Method in brief: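 Steps: seed GR-bla HeLa cells, incubate 4 h at 37 C/5% CO2; pin-transfer DMSO-dissolved compounds; incubate 18 h at 37 C; add LiveBLAzer B/G FRET substrate; after 2 h at room temperature, measure fluorescence.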
# [18] = target: Glucocorticoid receptor (Homo sapiens) (UniProt P04150); test: qHTS assay to identify small molecule antagonists of the glucocorticoid receptor (GR) signaling pathway (AID 720692; active = well fitted inhibition curve with a large enough effect in the signal ratio in the repeat runs, not every such curve was filed as active; the % refers to the signal ratio)
# Method in brief: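 Antagonism was scored as loss of dexamethasone-driven (5 nM final) reporter signal in HeLa cells bearing a glucocorticoid response element–beta-lactamase construct, after 18 h compound exposure at 37 C and 2 h FRET substrate loading.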
# [19] = qHTS assay to test for compound auto fluorescence at 460 nm (blue) in HEK293 cells (AID 720678)
# Method in brief: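 HEK293 cells (2,000 per well, medium with 10% dialyzed FBS) attached for 4-5 hr at 37C, then received compound and stood overnight at 37C, 5% CO2. Blue fluorescence was read at Ex/Em 405/460 nm and expressed relative to triamterene.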
# [20] = qHTS assay for small molecule disruptors of the mitochondrial membrane potential (AID 720635)
# Method in brief: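 HepG2 cells exposed to compound 1 hr at 37C, then Mito-MPS dye 30 min. Ratio read of aggregate (540/590 nm) versus monomer (490/535 nm) fluorescence.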
SMILES,Potency [1],Potency [2],Potency [3],Potency [4],Potency [5],Potency [6],Potency [7],Potency [8],Potency [9],Potency [10],Potency [11],Potency [12],Potency [13],outcome [14],Potency [15],outcome [16],Potency [17],Potency [18],Potency [19],Potency [20]
O=C1N=C2SCCN2C(=O)C1Cc1ccc(Cl)cc1 (stereo not drawn),inactive,inactive,inactive,inactive,inactive,inactive,inactive,inactive,inactive,inactive,inactive,inactive,inactive,inactive,inactive,inactive,inactive,inactive,–,–
c1ccc2c(CCC3CCNCC3)c[nH]c2c1,inactive,inactive,inactive,inactive,–,inactive,inactive,inactive,inactive,inactive,inactive,inactive,inactive,inactive,inactive,inactive,inactive,inactive,inactive,–
COC(=O)[C@@H](N)CS,inactive,inactive,inactive,–,inactive,inactive,inactive,inactive,inactive,inactive,inactive,inactive,inactive,inactive,inactive,inactive,inactive,inactive,inactive,inactive
NCc1ccccc1CC(=O)N[C@@H]1C(=O)N2C(C(=O)O)=C(CSc3nnnn3CC(=O)O)CS[C@H]12,inactive,inactive,inactive,inactive,inactive,inactive,inactive,inactive,inactive,inactive,inactive,inactive,inactive,inactive,inactive,inactive,–,inactive,inactive,–
CS(=O)(=O)c1ccc(C2=C(c3ccccc3)C(=O)OC2)cc1,inactive,inactive,inactive,inactive,inactive,inactive,inactive,inactive,inactive,inactive,inactive,inactive,inactive,–,inactive,inactive,inactive,inactive,inactive,–
C=CCSSSCC=C,9.44 µM (active),inactive,inactive,inactive,inactive,inactive,inactive,inactive,inactive,inactive,inactive,inactive,inactive,inactive,inactive,inactive,–,inactive,inactive,–
C[Se]CCC(N)C(=O)O (stereo not drawn),inactive,inactive,inactive,inactive,inactive,inactive,inactive,inactive,inactive,inactive,inactive,inactive,inactive,inactive,inactive,inactive,inactive,inactive,inactive,–
